Consider 18 compounds from PubChem BioAssay (NCATS).

By viability is commonly meant a per cent measure of how many cells are alive, often set against a control.

Molecules are shown by their SMILES. Inconclusive results are not listed. Where a call stands in place of a potency, no number is given. Calls of active or inactive are those of the source. Calls follow the shape of the dose curve; as a rule, active = well fitted inhibition curve with a large enough effect; inconclusive = small, poorly fitted or top-dose-only effect; inactive = no such curve, though single readings can be large or run the other way.

One experiment addresses Retinaldehyde dehydrogenase 3 (Homo sapiens) (UniProt P47895). Nature of the experiment: qHTS for Inhibitors of the Aldehyde Dehydrogenase Family (ALDH1A3) Primary screen (AID 2061315). The settings on record: ALDH inhibition qHTS; series mostly up to 56 µM. Background: In qHTS, concentration-response curves come from the screen itself.
Consider `Cc1c(NC(=O)OCC2COCCN2)cn2ncnc(Nc3ccc4c(cnn4Cc4cccc(F)c4)c3)c12` (stereo unspecified), for which the Potency entry is “inactive”.

Consider `Cc1c[nH]c2ncnc(N3CCC(CN)(C(=O)Nc4cccc(OC(=O)N(C)C)c4)CC3)c12`, for which the Potency entry is “inactive”. Still for that read-out and setting: next, `CCn1c(=O)c(-c2ccc(Cl)cc2Cl)cc2cnc(Nc3ccc(N4CCNCC4)c(F)c3)nc21`: “inactive”. On to `[2H]C([2H])(Nc1nc(-c2ccccc2C([2H])(C([2H])([2H])[2H])C([2H])([2H])[2H])ncc1C)c1ccc(-n2ccnn2)cc1`, for which the Potency result was “inactive”. On the same count and under the same terms, next, `O=C(c1ccc(/C=C/c2n[nH]c3ccccc23)cc1)N1CCNCC1`: “inactive”; `C[C@@H]1COC(Nc2ccc3ncnc(Nc4ccc(OCc5nccs5)c(Cl)c4)c3c2)=N1`: “inactive”. Take `CCCNC(=O)[C@H]1O[C@@H]1C(=O)N[C@H](C(=O)N1CCC[C@H]1C(=O)OC)C(C)CC` (stereo partly specified): the Potency result was “inactive”.

With `Cc1cccc(-c2[nH]ncc2-c2ccc(F)c(-c3cnn(CCO)c3)c2)n1`, the Potency result was “inactive”.

Consider `CC(C)NC(=O)COc1cccc(-c2nc(Nc3ccc4[nH]ncc4c3)c3ccccc3n2)c1`, for which the Potency result was “inactive”.

The target in another experiment is Aldehyde dehydrogenase 1A1 (Homo sapiens) (UniProt P00352). Nature of the experiment: qHTS for Inhibitors of the Aldehyde Dehydrogenase Family (ALDH1A1) Confirmatory screens (AID 2061316). Also: nearly all actives have a fitted effect of over 65% in size. Also: potency is read from the fitted curve at half-maximal effect. The settings on record: ALDH inhibition qHTS; series mostly up to 47.3 µM.
For the compound `Cc1ccnc(NC(=S)N2CCN(c3cc(Cl)cc(Cl)c3)CC2)c1`, the Potency is 5.65 µM (active).

As to `O=C1Cc2cc(S(=O)(=O)N3CCN(c4ccc(O)cc4)CC3)ccc2N1`, the Potency was 11.3 µM (active). For `CC(=O)N1CCN(c2ccc(N)cc2)CC1`, the Potency was 25.2 µM (active). `Nc1ccccc1S(=O)(=O)Nc1cccc2cccnc12`: the Potency entry was “inactive”.

Tested on in a further experiment: not listed separately
Nature of the experiment: BET inhibitor-based combinations targeting novel dependencies in MECOM-rearranged (r) AML: SET-2 cell line (AID 2202231). Also: nearly all actives have a fitted effect of over 35% in size. Also: potency is read from the fitted curve at half-maximal effect. As to conditions: SET-2 AML cells viability, CellTiter-Glo luminescence, 48 h; viability: hits give low values, concentration not given here. An outline of the steps:
(§1)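 Cells were plated at 500 per well and exposed to an 11-point dose series of each drug for 48 hr. Viability was measured by CellTiter-Glo luminescence, normalized to DMSO and empty-well controls, and summarized as AUC and per-cell-line Z-AUC.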
Background: In ATP-based viability assays light output follows the ATP content of the culture.
Turning to `CC(/C=C/C(=O)NO)=C\[C@@H](C)C(=O)c1ccc(N(C)C)cc1`, the Potency was 0.372 µM (active).

For `COc1ccc2[nH]c(S(=O)Cc3ncc(C)c(OC)c3C)nc2c1` (stereo unspecified), the viability was 97.7% (inactive).

On to `C=CC(=O)Nc1cccc(Nc2nc(Nc3ccc(N4CCN(C(C)=O)CC4)cc3OC)ncc2C(F)(F)F)c1`, for which the Potency was 14.8 µM (active).

Tested on in another experiment: not listed separately
Kind of experiment: BET inhibitor-based combinations targeting novel dependencies in MECOM-rearranged (r) AML: OCI-AML3 cell line (AID 2202232). Also: nearly all actives have a fitted effect of over 35% in size. Also: potency is read from the fitted curve at half-maximal effect. The settings on record: CellTiter-Glo luminescence, 48 h; Potency: OCI-AML3 viability; series mostly up to 46 µM. The method in brief: as §1
For the compound `Cn1cc(-c2cnn3c(N)c(Br)c(C4CCCNC4)nc23)cn1` (stereo unspecified), the Potency is 10.5 µM (active). Take `CC(/C=C/C(=O)NO)=C\[C@@H](C)C(=O)c1ccc(N(C)C)cc1`: the Potency was 0.662 µM (active). In the case of `Cc1cnc(Nc2ccc(F)cc2Cl)nc1-c1c[nH]c(C(=O)NC(CO)c2cccc(Cl)c2)c1` (stereo unspecified), the Potency was 4.68 µM (active). The same measure, in the same setting: the entry for `COc1ccc2[nH]c(S(=O)Cc3ncc(C)c(OC)c3C)nc2c1` (stereo unspecified) is “inactive”; for `C=CC(=O)Nc1cccc(Nc2nc(Nc3ccc(N4CCN(C(C)=O)CC4)cc3OC)ncc2C(F)(F)F)c1` it is 18.6 µM (active).
